# Laboratory results: article PMC7862700, “An all-to-all approach to the identification of sequence-specific readers for epigenetic DNA modifications on cytosine”
# Experiments:
# Assay in all cases: DAPPL (digital affinity profiling via proximity ligation, sequencing); 10 mM Tris-HCl pH 7.5, 50 mM NaCl, 1 mM DTT, 4% glycerol, room temperature, 30 min; GST-TFs on glutathione beads, 16-mer random dsDNA library, 0.1% formaldehyde crosslink after washing; high values mean tight binding
# FLI1 = target: T1, FLI1 (Homo sapiens, UniProt Q01543 1-452); details: protein: recombinant; tags: N-terminal GST; dsDNA, one strand shown
# T1 sequence: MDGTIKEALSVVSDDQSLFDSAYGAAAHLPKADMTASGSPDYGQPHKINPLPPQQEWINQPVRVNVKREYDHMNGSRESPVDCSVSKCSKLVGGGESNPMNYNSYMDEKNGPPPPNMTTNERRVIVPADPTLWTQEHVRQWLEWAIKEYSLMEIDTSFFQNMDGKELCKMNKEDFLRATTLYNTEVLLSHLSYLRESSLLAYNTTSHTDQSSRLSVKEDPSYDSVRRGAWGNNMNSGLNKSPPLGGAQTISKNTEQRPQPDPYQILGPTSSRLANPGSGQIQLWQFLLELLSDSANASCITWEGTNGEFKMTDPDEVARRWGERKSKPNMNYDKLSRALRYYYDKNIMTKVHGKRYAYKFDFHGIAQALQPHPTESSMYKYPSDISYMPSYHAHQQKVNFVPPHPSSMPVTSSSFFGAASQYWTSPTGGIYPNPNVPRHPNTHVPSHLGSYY
# In short: (§1)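 Human transcription factors carrying a GST fusion were produced in yeast, bound to glutathione beads, tagged with DNA barcodes and pooled together with a tag-only sample. Each pool was held with 200 nmole of a random double-stranded 16-mer DNA library in Tris/NaCl/DTT/glycerol buffer for 30 min at room temperature, then washed, crosslinked in 0.1% formaldehyde, proximity-ligated with BsaI/T4 ligase (1 h, 37 °C), PCR-amplified and sequenced on an Illumina NextSeq500. Binding signal is the read frequency of each hexamer for a given factor divided by its frequency in the tag-only sample.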
# ELK1 = target: T2, ELK1 (Homo sapiens, UniProt P19419 1-428); details: protein: recombinant; tags: N-terminal GST; dsDNA, one strand shown
# T2 sequence: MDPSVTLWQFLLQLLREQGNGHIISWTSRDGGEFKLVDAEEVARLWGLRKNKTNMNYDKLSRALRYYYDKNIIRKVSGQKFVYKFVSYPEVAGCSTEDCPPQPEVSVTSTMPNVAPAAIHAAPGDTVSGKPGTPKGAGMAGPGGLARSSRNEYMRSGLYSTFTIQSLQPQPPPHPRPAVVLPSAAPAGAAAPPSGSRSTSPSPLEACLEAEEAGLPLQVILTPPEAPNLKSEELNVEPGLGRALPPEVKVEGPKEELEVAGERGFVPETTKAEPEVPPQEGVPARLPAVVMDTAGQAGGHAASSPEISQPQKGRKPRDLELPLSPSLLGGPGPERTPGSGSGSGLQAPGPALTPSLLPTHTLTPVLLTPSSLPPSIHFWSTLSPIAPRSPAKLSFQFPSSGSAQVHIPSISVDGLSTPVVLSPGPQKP
# In short: as §1
# GABPA = target: T3, GABPA (Homo sapiens, UniProt Q06546 1-454); details: protein: recombinant; tags: N-terminal GST; dsDNA, one strand shown
# T3 sequence: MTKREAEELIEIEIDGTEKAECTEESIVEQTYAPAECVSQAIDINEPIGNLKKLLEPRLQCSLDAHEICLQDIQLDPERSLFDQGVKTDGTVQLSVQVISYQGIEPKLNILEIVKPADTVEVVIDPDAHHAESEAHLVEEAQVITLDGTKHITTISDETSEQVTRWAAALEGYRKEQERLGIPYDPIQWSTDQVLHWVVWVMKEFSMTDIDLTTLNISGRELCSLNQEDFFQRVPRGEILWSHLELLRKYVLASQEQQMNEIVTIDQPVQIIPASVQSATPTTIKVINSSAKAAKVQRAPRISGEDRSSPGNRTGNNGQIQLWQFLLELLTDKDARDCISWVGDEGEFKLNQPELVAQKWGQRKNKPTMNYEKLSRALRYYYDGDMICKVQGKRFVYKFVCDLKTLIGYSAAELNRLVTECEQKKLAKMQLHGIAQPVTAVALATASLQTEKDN
# In short: as §1
# ERG = target: T4, ERG (Homo sapiens, UniProt P11308 1-479); details: protein: recombinant; tags: N-terminal GST; dsDNA, one strand shown
# T4 sequence: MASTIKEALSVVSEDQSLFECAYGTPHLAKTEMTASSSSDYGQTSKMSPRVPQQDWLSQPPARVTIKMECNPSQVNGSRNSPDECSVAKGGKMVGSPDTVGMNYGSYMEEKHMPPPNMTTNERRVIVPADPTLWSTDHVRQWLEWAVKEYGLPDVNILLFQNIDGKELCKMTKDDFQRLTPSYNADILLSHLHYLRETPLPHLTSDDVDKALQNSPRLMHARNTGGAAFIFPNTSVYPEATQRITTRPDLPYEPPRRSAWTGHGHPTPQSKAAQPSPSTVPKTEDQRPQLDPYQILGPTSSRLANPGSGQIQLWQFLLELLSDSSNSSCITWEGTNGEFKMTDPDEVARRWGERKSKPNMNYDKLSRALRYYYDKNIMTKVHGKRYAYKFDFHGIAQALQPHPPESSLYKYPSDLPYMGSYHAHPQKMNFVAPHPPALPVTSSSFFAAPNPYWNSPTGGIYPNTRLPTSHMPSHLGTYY
# In short: as §1
# ELF1 = ELF1 (Homo sapiens, UniProt P32519 1-619); details: protein: recombinant; tags: N-terminal GST; dsDNA, one strand shown
# Chain of ELF1 (P32519 whole entry): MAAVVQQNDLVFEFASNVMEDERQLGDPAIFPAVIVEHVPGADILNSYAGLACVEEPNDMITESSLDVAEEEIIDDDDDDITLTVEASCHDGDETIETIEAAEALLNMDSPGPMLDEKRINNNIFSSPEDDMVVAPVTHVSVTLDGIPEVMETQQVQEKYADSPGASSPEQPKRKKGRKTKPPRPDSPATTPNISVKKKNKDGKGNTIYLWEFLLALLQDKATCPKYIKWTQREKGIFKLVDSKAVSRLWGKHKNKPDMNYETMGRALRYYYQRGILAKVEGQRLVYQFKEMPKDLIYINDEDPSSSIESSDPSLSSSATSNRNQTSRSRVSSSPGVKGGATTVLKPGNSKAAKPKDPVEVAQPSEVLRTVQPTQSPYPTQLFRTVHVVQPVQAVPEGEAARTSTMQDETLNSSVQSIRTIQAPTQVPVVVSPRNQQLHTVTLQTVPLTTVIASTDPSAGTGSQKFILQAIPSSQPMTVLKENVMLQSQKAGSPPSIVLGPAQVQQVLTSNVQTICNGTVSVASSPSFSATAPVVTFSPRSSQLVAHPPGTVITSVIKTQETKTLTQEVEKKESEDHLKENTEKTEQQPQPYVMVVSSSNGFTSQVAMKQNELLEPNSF
# In short: as §1
# EHF = target: T5, EHF (Homo sapiens, UniProt Q9NZC4 1-300); details: protein: recombinant; tags: N-terminal GST; dsDNA, one strand shown
# T5 sequence: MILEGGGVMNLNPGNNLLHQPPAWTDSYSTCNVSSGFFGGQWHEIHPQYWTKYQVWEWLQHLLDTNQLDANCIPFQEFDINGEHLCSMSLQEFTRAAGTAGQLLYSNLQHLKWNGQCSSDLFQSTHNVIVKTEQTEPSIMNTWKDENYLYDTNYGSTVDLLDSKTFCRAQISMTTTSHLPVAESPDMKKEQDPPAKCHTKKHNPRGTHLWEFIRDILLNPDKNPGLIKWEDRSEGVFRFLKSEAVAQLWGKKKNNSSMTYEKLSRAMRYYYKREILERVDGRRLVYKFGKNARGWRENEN
# In short: as §1
# SPI1 = SPI1 (Homo sapiens, UniProt P17947 1-270); details: protein: recombinant; tags: N-terminal GST; dsDNA, one strand shown
# In short: as §1
# SPIB = SPIB (Homo sapiens, UniProt Q01892 1-262); details: protein: recombinant; tags: N-terminal GST; dsDNA, one strand shown
# Chain of SPIB (Q01892 whole entry): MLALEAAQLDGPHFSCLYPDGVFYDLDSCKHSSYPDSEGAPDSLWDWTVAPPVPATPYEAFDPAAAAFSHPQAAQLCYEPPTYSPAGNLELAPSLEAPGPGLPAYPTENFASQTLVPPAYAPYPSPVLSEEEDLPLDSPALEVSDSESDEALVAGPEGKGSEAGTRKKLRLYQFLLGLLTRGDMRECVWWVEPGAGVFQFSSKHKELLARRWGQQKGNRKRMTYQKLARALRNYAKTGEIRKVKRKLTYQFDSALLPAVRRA
# In short: as §1
# ELK3 = target: T6, ELK3 (Homo sapiens, UniProt P41970 1-407); details: protein: recombinant; tags: N-terminal GST; dsDNA, one strand shown
# T6 sequence: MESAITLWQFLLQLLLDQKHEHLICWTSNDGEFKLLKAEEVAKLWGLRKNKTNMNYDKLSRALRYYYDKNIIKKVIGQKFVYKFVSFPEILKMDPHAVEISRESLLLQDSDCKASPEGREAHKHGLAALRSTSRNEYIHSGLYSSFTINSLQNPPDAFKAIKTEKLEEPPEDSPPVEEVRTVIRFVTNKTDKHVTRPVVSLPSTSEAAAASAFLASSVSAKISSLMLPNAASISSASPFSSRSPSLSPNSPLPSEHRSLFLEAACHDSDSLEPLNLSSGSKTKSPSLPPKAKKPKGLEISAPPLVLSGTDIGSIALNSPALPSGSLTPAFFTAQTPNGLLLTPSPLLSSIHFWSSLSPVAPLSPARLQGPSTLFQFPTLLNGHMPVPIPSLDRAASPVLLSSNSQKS
# In short: as §1
# FEV = target: T7, FEV (Homo sapiens, UniProt Q99581 1-238); details: protein: recombinant; tags: N-terminal GST; dsDNA, one strand shown
# T7 sequence: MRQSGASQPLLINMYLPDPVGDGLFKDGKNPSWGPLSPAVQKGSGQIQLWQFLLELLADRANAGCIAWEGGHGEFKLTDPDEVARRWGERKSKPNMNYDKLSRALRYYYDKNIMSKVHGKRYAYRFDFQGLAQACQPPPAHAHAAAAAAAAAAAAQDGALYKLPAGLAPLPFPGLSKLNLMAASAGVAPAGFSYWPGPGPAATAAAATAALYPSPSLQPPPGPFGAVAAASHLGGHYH
# In short: as §1
# ETV5 = ETV5 (Homo sapiens, UniProt P41161 1-510); details: protein: recombinant; tags: N-terminal GST; dsDNA, one strand shown
# Chain of ETV5 (P41161 whole entry): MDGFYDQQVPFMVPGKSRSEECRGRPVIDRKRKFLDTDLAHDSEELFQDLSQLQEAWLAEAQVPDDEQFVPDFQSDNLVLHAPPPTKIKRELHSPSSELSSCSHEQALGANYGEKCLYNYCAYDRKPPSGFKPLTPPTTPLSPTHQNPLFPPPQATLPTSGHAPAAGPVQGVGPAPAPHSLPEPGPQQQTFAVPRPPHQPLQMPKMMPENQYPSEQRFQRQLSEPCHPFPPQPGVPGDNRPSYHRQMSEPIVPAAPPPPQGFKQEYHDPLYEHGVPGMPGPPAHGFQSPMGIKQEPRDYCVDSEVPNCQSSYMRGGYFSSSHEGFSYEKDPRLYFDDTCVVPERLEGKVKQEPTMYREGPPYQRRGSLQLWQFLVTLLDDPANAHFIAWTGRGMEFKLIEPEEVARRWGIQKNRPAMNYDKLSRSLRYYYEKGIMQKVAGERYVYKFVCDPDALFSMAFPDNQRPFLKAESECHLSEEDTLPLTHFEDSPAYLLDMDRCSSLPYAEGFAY
# In short: as §1
# HSF1 = HSF1 (Homo sapiens, UniProt Q00613 1-529); details: protein: recombinant; tags: N-terminal GST; chain copies: 3; dsDNA, one strand shown
# Chain of HSF1 (Q00613 whole entry): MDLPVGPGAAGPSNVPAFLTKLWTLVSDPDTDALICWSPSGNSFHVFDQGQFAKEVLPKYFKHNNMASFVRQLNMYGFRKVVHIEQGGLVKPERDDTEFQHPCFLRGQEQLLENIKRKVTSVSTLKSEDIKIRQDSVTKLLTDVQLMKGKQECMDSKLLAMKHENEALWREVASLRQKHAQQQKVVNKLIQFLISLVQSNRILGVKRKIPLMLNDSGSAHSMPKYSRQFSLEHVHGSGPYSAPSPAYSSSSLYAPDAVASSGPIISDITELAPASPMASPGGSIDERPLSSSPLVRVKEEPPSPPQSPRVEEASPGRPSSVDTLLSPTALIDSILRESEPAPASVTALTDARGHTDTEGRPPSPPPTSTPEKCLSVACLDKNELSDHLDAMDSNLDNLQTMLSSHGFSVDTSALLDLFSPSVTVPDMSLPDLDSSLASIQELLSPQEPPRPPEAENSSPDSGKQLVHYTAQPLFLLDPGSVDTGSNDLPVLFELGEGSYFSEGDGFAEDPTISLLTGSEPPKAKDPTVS
# In short: as §1
# SPIC = target: T8, SPIC (Homo sapiens, UniProt Q8N5J4 1-248); details: protein: recombinant; tags: N-terminal GST; dsDNA, one strand shown
# T8 sequence: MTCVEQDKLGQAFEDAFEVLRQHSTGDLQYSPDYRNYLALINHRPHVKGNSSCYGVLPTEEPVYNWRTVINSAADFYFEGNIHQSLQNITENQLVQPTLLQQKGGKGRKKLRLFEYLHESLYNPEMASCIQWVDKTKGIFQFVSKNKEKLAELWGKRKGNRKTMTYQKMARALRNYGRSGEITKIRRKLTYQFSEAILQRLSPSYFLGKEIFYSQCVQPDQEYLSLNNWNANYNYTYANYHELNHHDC
# In short: as §1
# ELF4 = ELF4 (Homo sapiens, UniProt Q99607 1-663); details: protein: recombinant; tags: N-terminal GST; dsDNA, one strand shown
# Chain of ELF4 (Q99607 whole entry): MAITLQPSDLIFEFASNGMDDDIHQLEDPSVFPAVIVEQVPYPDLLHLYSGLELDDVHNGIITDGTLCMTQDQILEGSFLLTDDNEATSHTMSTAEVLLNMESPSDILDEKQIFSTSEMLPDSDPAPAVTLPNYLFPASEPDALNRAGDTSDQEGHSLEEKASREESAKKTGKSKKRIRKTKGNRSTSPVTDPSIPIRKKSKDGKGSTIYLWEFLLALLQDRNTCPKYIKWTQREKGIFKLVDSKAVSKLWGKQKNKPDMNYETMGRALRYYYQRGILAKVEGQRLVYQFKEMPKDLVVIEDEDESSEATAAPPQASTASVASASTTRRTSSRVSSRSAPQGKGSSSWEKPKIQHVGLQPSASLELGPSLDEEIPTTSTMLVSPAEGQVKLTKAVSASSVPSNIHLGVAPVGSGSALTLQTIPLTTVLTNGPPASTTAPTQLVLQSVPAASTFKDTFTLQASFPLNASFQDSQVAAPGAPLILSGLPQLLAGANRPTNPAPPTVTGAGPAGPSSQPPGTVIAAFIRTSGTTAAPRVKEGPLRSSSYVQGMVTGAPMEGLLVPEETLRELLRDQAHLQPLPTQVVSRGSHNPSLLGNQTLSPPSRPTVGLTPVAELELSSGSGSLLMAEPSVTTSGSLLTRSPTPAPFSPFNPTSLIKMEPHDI
# In short: as §1
# ELK4 = target: T9, ELK4 (Homo sapiens, UniProt P28324-2 1-405); details: protein: recombinant; tags: N-terminal GST; dsDNA, one strand shown
# T9 sequence: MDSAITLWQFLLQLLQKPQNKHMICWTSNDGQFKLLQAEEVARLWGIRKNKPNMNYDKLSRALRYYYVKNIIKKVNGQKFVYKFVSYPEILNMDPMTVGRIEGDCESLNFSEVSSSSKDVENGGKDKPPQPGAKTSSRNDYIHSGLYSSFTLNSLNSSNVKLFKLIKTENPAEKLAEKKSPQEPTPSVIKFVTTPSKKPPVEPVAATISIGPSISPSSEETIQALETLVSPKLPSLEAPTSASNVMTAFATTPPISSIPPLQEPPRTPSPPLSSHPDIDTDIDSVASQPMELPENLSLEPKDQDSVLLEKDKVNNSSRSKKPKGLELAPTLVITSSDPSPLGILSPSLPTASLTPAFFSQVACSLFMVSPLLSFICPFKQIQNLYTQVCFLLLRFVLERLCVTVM
# In short: as §1
# ETV2 = target: T10, ETV2 (Homo sapiens, UniProt O00321 1-342); details: protein: recombinant; tags: N-terminal GST; dsDNA, one strand shown
# T10 sequence: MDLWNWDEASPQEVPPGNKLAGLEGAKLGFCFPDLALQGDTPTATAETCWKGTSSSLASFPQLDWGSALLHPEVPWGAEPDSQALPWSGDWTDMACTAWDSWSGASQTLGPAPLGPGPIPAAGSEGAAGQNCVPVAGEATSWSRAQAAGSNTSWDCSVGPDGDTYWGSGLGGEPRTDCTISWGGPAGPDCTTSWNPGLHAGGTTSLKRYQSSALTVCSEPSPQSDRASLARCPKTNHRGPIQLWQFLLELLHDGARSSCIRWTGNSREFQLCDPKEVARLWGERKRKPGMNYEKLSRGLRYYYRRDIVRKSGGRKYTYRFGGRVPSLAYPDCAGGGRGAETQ
# In short: as §1
# ELF3 = target: T11, ELF3 (Homo sapiens, UniProt P78545 1-371); details: protein: recombinant; tags: N-terminal GST; dsDNA, one strand shown
# T11 sequence: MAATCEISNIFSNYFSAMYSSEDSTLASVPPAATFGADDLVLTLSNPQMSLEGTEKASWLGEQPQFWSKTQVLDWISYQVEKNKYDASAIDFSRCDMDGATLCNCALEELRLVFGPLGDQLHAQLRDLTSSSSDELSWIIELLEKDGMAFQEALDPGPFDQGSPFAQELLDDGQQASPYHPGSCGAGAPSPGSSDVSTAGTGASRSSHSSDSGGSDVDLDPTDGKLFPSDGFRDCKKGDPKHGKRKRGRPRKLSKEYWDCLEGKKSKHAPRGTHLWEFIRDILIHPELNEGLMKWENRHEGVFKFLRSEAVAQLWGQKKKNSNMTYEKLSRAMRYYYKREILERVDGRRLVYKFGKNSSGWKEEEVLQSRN
# In short: as §1
# ETV1 = ETV1 (Homo sapiens, UniProt P50549 1-477); details: protein: recombinant; tags: N-terminal GST; dsDNA, one strand shown
# Chain of ETV1 (P50549 whole entry): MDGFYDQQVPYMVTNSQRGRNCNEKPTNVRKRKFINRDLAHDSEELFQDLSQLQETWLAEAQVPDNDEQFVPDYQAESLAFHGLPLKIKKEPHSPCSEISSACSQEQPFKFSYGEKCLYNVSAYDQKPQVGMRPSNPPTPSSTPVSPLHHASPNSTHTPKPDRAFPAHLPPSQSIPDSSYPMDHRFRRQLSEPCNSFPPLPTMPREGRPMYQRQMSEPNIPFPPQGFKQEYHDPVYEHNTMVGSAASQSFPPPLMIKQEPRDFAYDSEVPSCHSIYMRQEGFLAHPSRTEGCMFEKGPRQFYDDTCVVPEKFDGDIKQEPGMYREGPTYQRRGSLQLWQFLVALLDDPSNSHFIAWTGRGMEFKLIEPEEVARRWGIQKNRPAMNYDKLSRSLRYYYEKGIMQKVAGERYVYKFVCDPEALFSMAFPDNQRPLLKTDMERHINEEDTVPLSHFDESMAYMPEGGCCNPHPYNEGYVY
# In short: as §1
sequence,measurement,setting,value
GCCTCA,binding signal,FLI1,"1.34 fold enrichment (6-mer frequency, TF over GST control)"
same,binding signal,ELK1,"1.34 fold enrichment (6-mer frequency, TF over GST control)"
same,binding signal,GABPA,"1.34 fold enrichment (6-mer frequency, TF over GST control)"
same,binding signal,ERG,"1.13 fold enrichment (6-mer frequency, TF over GST control)"
same,binding signal,ELF1,"1.25 fold enrichment (6-mer frequency, TF over GST control)"
same,binding signal,EHF,"1.17 fold enrichment (6-mer frequency, TF over GST control)"
same,binding signal,SPI1,"1.17 fold enrichment (6-mer frequency, TF over GST control)"
same,binding signal,SPIB,"1.25 fold enrichment (6-mer frequency, TF over GST control)"
same,binding signal,ELK3,"1.19 fold enrichment (6-mer frequency, TF over GST control)"
same,binding signal,FEV,"1.19 fold enrichment (6-mer frequency, TF over GST control)"
same,binding signal,ETV5,"1.22 fold enrichment (6-mer frequency, TF over GST control)"
same,binding signal,HSF1,"1.05 fold enrichment (6-mer frequency, TF over GST control)"
same,binding signal,SPIC,"1.21 fold enrichment (6-mer frequency, TF over GST control)"
same,binding signal,ELF4,"1.2 fold enrichment (6-mer frequency, TF over GST control)"
same,binding signal,ELK4,"1.13 fold enrichment (6-mer frequency, TF over GST control)"
same,binding signal,ETV2,"1.12 fold enrichment (6-mer frequency, TF over GST control)"
same,binding signal,ELF3,"1.34 fold enrichment (6-mer frequency, TF over GST control)"
same,binding signal,ETV1,"1.13 fold enrichment (6-mer frequency, TF over GST control)"
